Sampled rows, rich in hits. Any-hit rate of the full collection: about 0.87%.
FEN1 inhibitor: qHTS Assay for the Inhibitors of Human Flap endonuclease 1 (FEN1); 0.35% of 390,000 active; Recombinant FEN1 flap cleavage, fluorescence, 15 min; P39748; Potency, µM (top dose mostly 114 µM), without a hit: top-dose activity change, negative = inhibition, hits mostly inhibitors; AID 588795, 2011; further: nearly all actives have a fitted effect of over 65% in size
Target sequence (P39748 whole entry, looked up): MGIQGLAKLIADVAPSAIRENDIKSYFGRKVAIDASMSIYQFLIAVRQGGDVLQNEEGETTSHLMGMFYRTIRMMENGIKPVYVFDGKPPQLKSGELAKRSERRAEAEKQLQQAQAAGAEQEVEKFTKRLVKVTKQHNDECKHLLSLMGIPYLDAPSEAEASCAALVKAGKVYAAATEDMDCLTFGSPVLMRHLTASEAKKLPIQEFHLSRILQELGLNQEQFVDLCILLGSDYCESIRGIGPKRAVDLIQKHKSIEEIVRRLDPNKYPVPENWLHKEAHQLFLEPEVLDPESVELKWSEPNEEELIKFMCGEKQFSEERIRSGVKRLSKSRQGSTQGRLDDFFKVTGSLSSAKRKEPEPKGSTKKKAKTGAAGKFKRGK
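Nuclease activity of 10 nM FEN1 was measured after 15 min of room-temperature exposure to titrated compounds, by adding 50 nM flap substrate and reading plates at 0 and 15 min.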
RECQ1 inh: qHTS Assay for Inhibitors of RecQ-Like Dna Helicase 1 (RECQ1); Potency, µM (doses to about 57.3 µM), without a hit: at the highest dose activity, negative = inhibition, usual class: inhibitors; 0.54% of 240,000 active; AID 2549, 2010; RECQ1 DNA unwinding, red fluorescence kinetic read;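 further: plate controls were vehicle for no effect and no enzyme for full effect; nearly all actives have a fitted effect of over 30% in size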
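RECQ1T1 50 nM; forked duplex (20 bp + 30-nt ss tails) 200 nM, ATP 2 mM final; pH 8.0, 2 mM MgCl2, 2.5 ug/ml poly(dI-dC); 15 min compound preincubation; discontinuous kinetic read over 2 h at RT.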
APE1 inh: qHTS Assay for Inhibitors of the Human Apurinic/apyrimidinic Endonuclease 1 (APE1). DNA repair nuclease/redox regulator APEX1 (Homo sapiens), P27695. 0.35% of 350,000 active. Potency, µM (top dose mostly 65.8 µM), for the others: at the top dose activity change, negative = inhibition, most hits filed as inhibitors. recombinant APE1, TAMRA/BHQ-2 abasic DNA cleavage fluorescence;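 further: plate controls were vehicle for no effect and reference inhibitor for full effect; nearly all actives have a fitted effect of over 55% in size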
Target sequence (P27695 whole entry, looked up): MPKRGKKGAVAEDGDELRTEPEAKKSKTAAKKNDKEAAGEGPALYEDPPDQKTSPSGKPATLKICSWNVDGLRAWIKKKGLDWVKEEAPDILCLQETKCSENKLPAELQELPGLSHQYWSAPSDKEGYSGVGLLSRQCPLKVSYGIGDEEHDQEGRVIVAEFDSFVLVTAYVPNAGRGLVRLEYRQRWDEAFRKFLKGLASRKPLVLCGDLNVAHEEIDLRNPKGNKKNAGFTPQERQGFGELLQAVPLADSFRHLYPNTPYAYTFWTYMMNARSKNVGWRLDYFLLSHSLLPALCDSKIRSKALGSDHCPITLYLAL
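Enzyme (0.75 nM final) and test compound are incubated 15 min at room temperature before adding 50 nM quenched THF abasic-site duplex. Cleavage dequenches TAMRA, followed at 525/598 nm over three reads one minute apart.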
BLM inh: qHTS Assay for Inhibitors of Bloom's syndrome helicase (BLM) | RecQ-like DNA helicase BLM (Homo sapiens), P54132 | recombinant BLM DNA unwinding, fluorescence dequenching | Potency, µM (titrated, usually from 56.1 µM), for the others: top-dose activity change, negative = inhibition, usual class: inhibitors | 0.2% of 350,000 active | AID 2528, 2010;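 further: plate controls were vehicle for no effect and no enzyme for full effect; nearly all actives have a fitted effect of over 35% in size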
WRN helicase inh: qHTS for Inhibitors of WRN Helicase | WRN helicase unwinding, fluorescent forked duplex, kinetic | 0.46% of 360,000 active | Bifunctional 3'-5' exonuclease/ATP-dependent helicase WRN (Homo sapiens), Q14191 | Potency, µM (highest dose often 114 µM), for inactives: top-dose activity change, negative = inhibition, most hits filed as inhibitors; further: nearly all actives have a fitted effect of over 55% in size
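WRN at 20 nM final was preincubated with compound for 15 min at room temperature; reaction started with 100 nM forked duplex oligonucleotide carrying fluorophore and quencher plus 2 mM ATP (final). Unwinding followed kinetically by red fluorescence (ex 525/em 598 nm).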
Numbers without * were called inactive; i = inactive; ? = inconclusive; nt = no result shown; ! = not active in a repeat; [ ] = dose if it differs, or a comment. The call rests on the fitted dose curve; in most records, active means well fitted curve in the direction sought with a large enough effect; inconclusive means small, poorly fitted or top-dose-only effect, or another doubt; inactive means no such curve, though single readings can be large; an effect the other way counts as inactive or inconclusive. Unless noted, on the % scale 0 is the no-effect control and ±100 the full control effect; potency means the concentration at half of the fitted maximal effect.

SMILES | FEN1 inhibitor | RECQ1 inh | APE1 inh | BLM inh | WRN helicase inh
CC(=O)Oc1ccc2nonc2c1OC(C)=O | 10µM* | nt | nt | nt | nt
COc1ccc(O)c(C(=O)C2c3ccccc3C(=O)N2c2ccc(C)cc2)c1 (centres undefined) | -6.4% | i | ? | -15.4% | 50.1µM*
C=C(NC(=O)C(=C)NC(=O)c1csc(C2=N[C@@H]3c4csc(n4)[C@H]4NC(=O)c5csc(n5)[C@H]([C@](C)(O)[C@@H](C)O)NC(=O)[C@H]5CSC(=N5)C(=CC)NC(=O)C([C@@H](C)O)NC(=O)c5csc(n5)[C@]3(CC2)NC(=O)[C@H](C)NC(=O)C(=C)NC(=O)[C@H](C)NC(=O)C([C@@H](C)CC)NC2C=Cc3c([C@H](C)O)cc(nc3C2O)C(=O)O[C@@H]4C)n1)C(N)=O (some centres undefined) | nt | nt | 5.1%[21 µM] | nt | nt
COc1ccc(C2C3=C(Nc4ncnn42)c2ccccc2CCC3)cc1 (centres undefined) | -7.5% | -7.7% | 3.3% | 0.1% | -7.8%
CC(C)(C)n1ncc2c(=O)n(Cc3ccc(F)cc3Cl)cnc21 | 4.8% | nt | 16.2% | nt | nt
COc1ccc(C2=Nn3c(nnc3-c3ccccc3C(F)(F)F)SC2)cc1OC1CCCC1 | nt | nt | -3.7% | nt | nt
CCc1cnc2ccccc2c1/C=C/c1ccc(N(C)C)cc1 | -31.6% | nt | nt | nt | nt
CC1(C)CC(=O)C(C(C2=C(O)CC(C)(C)CC2=O)c2ccc([N+](=O)[O-])cc2)C(=O)C1 (centres undefined) | -1.4% | -15.6% | -4.0% | -0.8% | -28.7%[57.1 µM]
C/C(N)=C(/C#N)C(=O)CSc1nnc(NC(C)C)s1 | 35.5µM* | -13.9% | ? | -12.7% | ?
Cc1nc2c(c(=O)n1CCC1=CCCCC1)c1nc3ccccc3nc1n2/N=C/c1ccco1 | -31.7% | 28.2µM* | ? | -22.9% | ?
O=C(C[C@@H]1C/C=C\C[C@H](NC(=O)OCC2c3ccccc3-c3ccccc32)C(=O)OC[C@H]2CCCN2C1=O)NCCO | -1.3% | nt | 10.6µM* | nt | 2.2%
Cc1cccc2[nH]cc(/C=C3/C=Nc4ccccc43)c12 | -3.6% | nt | nt | nt | nt
CC(C)C[C@@H](CC(=O)N[C@H](CC(=O)N[C@@H]1CCCC[C@H]1C(=O)N[C@H](CC(=O)N[C@@H](CCC(=O)O)CC(=O)O)Cc1c[nH]c2ccccc12)C(C)C)NC(=O)[C@@H]1CCCC[C@H]1N | nt | -7.5% | -3.9% | 7.08µM* | nt
C#CCOCCOCCOCCNc1nc(N2CCN(C(=O)CCCCCCCCCCNC(=O)Cn3cc(CCCCCN)nn3)CC2)nc(N2CCN(C(=O)CCCCCCCCCCNC(=O)[C@H]([C@@H](C)CC)n3cc(CCCCCN)nn3)CC2)n1 | ? | nt | -12.2% | nt | 56.2µM*
C=C1c2cccc(O)c2C(=O)C2C(=O)[C@]3(O)C(=O)C(C(N)=O)C(=O)[C@@H](N(C)C)[C@@H]3[C@@H](O)[C@H]12 (some centres undefined) | 14.1µM* | nt | 14.9% | nt | ?
CC1=C(C#N)C(=O)N(C2CCS(=O)(=O)C2)C(=O)/C1=C\c1ccco1 (centres undefined) | nt | 3.16µM* | 1.58µM* | 7.08µM* | nt
COc1cc2c(cc1OC)C(COc1ccccc1OC)N(C(=O)COc1ccc(Cl)cc1)CC2 (centres undefined) | 4.6% | nt | nt | -12.0% | nt
O=C(C[n+]1c(Cl)cc(Cl)c2ccccc21)c1ccccc1 | -21.8% | nt | nt | nt | nt
CC(C)(C)CC(C)(C)N=C1Nc2cc(Cl)c(Cl)cc2N[C@]12C[C@H]1CCCC(=O)N3CC[C@@H](C2)[C@@H]13 | -13.4% | nt | nt | nt | nt
Cc1n[nH]c(=S)n(NC(=O)CC(=O)Nn2c(=S)[nH]nc(C)c2=O)c1=O | 14.8% | i | -1.3% | 0.7% | 2.0%
O=C(CCN1CCN(c2ccccc2)CC1)N/N=C/c1ccc(O)c(O)c1O | 28.2µM* | i | 1.5% | 11.2µM* | 39.8µM*
COc1ccc(-c2cc(NC=O)c3ncc(-c4cc(OC)c(OC)c(OC)c4)n3c2)cc1 | nt | nt | nt | nt | 79.4µM*
NCCCC[C@H]1NC(=O)[C@H](CCC(=O)O)NC(=O)c2cc([N+](=O)[O-])cc(I)c2OCC[C@@H](C(N)=O)NC1=O | 22.4µM* | i | ? | 6.4% | 10µM*
CCN(CC)c1ccc(Nc2nc(N3CCOCC3)c3ccccc3n2)cc1 | -20.2% | i | 1.3% | -3.2% | -7.8%
Cc1c(Cl)cccc1-n1ncc(C(=O)N2CCC(C)CC2)c1C1CCN(C(=O)OC(C)(C)C)CC1 | 8.2% | nt | nt | -1.1% | nt
SMILES | FEN1 inhibitor | RECQ1 inh | APE1 inh | BLM inh | WRN helicase inh
CCOC(=O)c1cnc(-n2[nH]c(C)cc2=O)[nH]c1=O | -23.2% | -8.0% | -10.7% | -6.3% | 56.2µM*
CCOC(=O)C1=C(CSc2nc(-c3ccccc3)ccc2C#N)OC(N)=C(C#N)C1c1ccc(OC)cc1 (centres undefined) | ? | 10µM* | -8.6% | -13.3% | ?
CN(C)CC1CC/C(=C\c2ccc(O)cc2)C1=O (centres undefined) | 56.2µM* | nt | nt | nt | 11.2µM*
O=C1C=CC(=O)C(C2=C3C(=O)N(CCc4ccccc4)CC(=O)N3CCC2)=C1 | 7.1% | -15.2% | -4.7% | -10.8% | 39.8µM*
CCN(CC)c1nc2c(S(=O)(=O)c3ccccc3)nnn2c2ccc(Cl)cc12 | -7.5% | nt | nt | -2.6% | nt
COc1ccc(/C=N/NC(=O)CCN2CCN(c3ccccc3)CC2)c(OC)c1OC | 4.9% | -5.2% | 3.9% | -9.0% | 2.0%
CCOC(=O)c1cccc(NC(=O)c2cc(-c3ccc(Cl)s3)nc3ccccc23)c1 | 15.6% | nt | nt | -3.0% | nt
O=S(=O)(/N=S1/CC=CCN1S(=O)(=O)c1ccccc1)c1ccccc1 (centres undefined) | ? | -11.3% | -10.8% | -1.1% | 44.7µM*
COc1ccc(/C=C2/SC(=S)N(CC(=O)O)C2=O)cc1OCc1ccc(Cl)cc1 | ? | nt | -27.2% | -9.9% | 56.2µM*
CC1(OC(=O)C2CCCC2)C(=O)C=C2C=C3CCCN3C=C2C1=O (centres undefined) | nt | i[11.5 µM] | 1.5%[12.4 µM] | -5.9%[12.4 µM] | nt
Cc1ccc(NC(=O)C2=C(c3ccccc3)S(=O)(=O)CCS2(=O)=O)cc1 | 0.8% | -22.3% | -4.4% | -0.8% | 22.4µM*
